# Test results taken from the supplement of paper PMC7366291.
# Counter-ions that a name gives are not always drawn. ± gives the standard deviation or the standard deviation of the averaged measurements.
# Columns and labels:
# Conditions in all cases: 25 µM; exposure: 24-48 hpf
# [1] = system: Danio rerio Tg(wt1b:EGFP) embryo, pronephros; assay: glomerular separation, fold change vs DMSO control; higher = glomeruli further apart (abnormal)
# Summary of the method: (§1)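 Each feature value is a fold change relative to the mean of same-day DMSO-treated embryos. Embryos of the Tg(wt1b:EGFP) zebrafish line, dechorionated, received 25 μM compound in 0.5% DMSO from 24 to 48 hpf at 28.5°C, in HEPES-buffered E3 with 0.003% PTU. Distances and angles were computed by a Fiji macro from 16 manually set reference points on maximum projections of dorsal pronephros images, and values beyond 2 SD of the feature mean were removed.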
# [2] = system: Danio rerio Tg(wt1b:EGFP) embryo, pronephros; assay: glomerular width (mean of left and right), fold change vs DMSO control; higher = wider glomerulus
# Summary of the method: as §1
# [3] = system: Danio rerio Tg(wt1b:EGFP) embryo, pronephros; assay: fraction of imaged embryos annotated as normal kidney; higher = less nephrotoxic; extreme values may be limits of the assay
# Summary of the method: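 The read-out is the proportion of embryos in each treatment manually annotated as normal-kidney. Exposure ran from 24 to 48 hpf at 28.5°C in 12-well plates, using dechorionated Tg(wt1b:EGFP) zebrafish embryos in 5 mM HEPES-buffered E3 with 0.003% PTU, 0.5% DMSO and 25 μM compound. For imaging, larvae were anaesthetised with tricaine, positioned dorsally in agarose-filled 96-well plates and captured by widefield fluorescence (470 nm, 10 z-slices), with scoring done on maximum projections.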
# [4] = system: Danio rerio Tg(wt1b:EGFP) embryo, pronephros; assay: pronephric angle neck segment to proximal convoluted tubule (mean of left and right), fold change vs DMSO control; higher = larger pronephric angle
# Summary of the method: as §1
Compound,glomerular separation [1],glomerular width [2],fraction of imaged embryos annotated as normal kidney [3],pronephric angle neck segment [4]
Nc1nc(CC(=O)Nc2ccc(CCNC[C@H](O)c3ccccc3)cc2)cs1 [Mirabegron],0.841 ± 0.26,1.04 ± 0.067,0.833,0.965 ± 0.014
CC(C(=O)O)c1cccc(C(=O)c2ccccc2)c1 (stereo not given) [Ketoprofen],1.58 ± 0.77,0.83 ± 0.037,–,1.1 ± 0.028
COc1ccccc1O [Guaiacol],1.03 ± 0.3,1.007 ± 0.0036,0.917,1.02 ± 0.035
C1CCC(C(CC2CCCCN2)C2CCCCC2)CC1 (stereo not given) [Perhexiline maleate],1.12 ± 0.32,0.9631 ± 0.0089,0.909,1.006 ± 0.00027
CC1CC(OC(=O)C(O)c2ccccc2)CC(C)(C)N1C (stereo not given) [Eucatropine hydrochloride],0.748 ± 0.31,0.975 ± 0.042,0.917,0.9583 ± 0.0057
CCOc1ccc2nc(S(N)(=O)=O)sc2c1 [Ethoxzolamide],2.05 ± 1.5,1.08 ± 0.0034,–,1.2306 ± 0.00079
CC1COc2c(N3CCN(C)CC3)c(F)cc3c(=O)c(C(=O)O)cn1c23 (stereo not given) [Ofloxacin],1.32 ± 0.67,1.043 ± 0.0041,0.833,1.06 ± 0.038
Cc1nc(=O)c2cc(CN(C)c3ccc(C(=O)N[C@@H](CCC(=O)O)C(=O)O)s3)ccc2[nH]1 [Raltitrexed],0.711 ± 0.3,1.08 ± 0.017,0.917,0.9802 ± 0.0082
COc1ccc(CCN(C)CCCC(C#N)(c2ccc(OC)c(OC)c2)C(C)C)cc1OC (stereo not given) [Verapamil hydrochloride],1.1 ± 0.41,0.995 ± 0.019,–,1.075 ± 0.0043
CCOC(=O)[C@H](CCc1ccccc1)N[C@@H](C)C(=O)N1Cc2ccccc2C[C@H]1C(=O)O [Quinapril hydrochloride],0.927 ± 0.39,0.987 ± 0.012,1,0.99 ± 0.015
CN(c1nccc(=O)[nH]1)C1CCN(c2nc3ccccc3n2Cc2ccc(F)cc2)CC1 [Mizolastine],1.05 ± 0.25,1.1 ± 0.017,0.917,0.937 ± 0.015
CCC(C)(C)c1ccc(CC(C)CN2C[C@@H](C)O[C@@H](C)C2)cc1 (stereo not given in full) [Amorolfine hydrochloride],0.874 ± 0.48,0.987 ± 0.017,0.917,0.983 ± 0.05
N=C(N)N1CCc2ccccc2C1 [Debrisoquin sulfate],1.02 ± 0.24,0.9804 ± 0.0064,0.667,1.01 ± 0.01
CN(N=O)C(=O)N[C@@H](C=O)[C@@H](O)[C@H](O)[C@H](O)CO [Streptozotocin],0.671 ± 0.14,1.06 ± 0.047,1,1.01 ± 0.025
NC(=O)C(c1ccccc1)(c1ccccc1)[C@@H]1CCN(CCc2ccc3c(c2)CCO3)C1 [Darifenacin hydrobromide],0.963 ± 0.39,1.09 ± 0.019,–,1 ± 0.029
O=C(c1ccc(F)cc1)C1CCN(CCn2c(=O)[nH]c3ccccc3c2=O)CC1 [Ketanserin tartrate hydrate],0.846 ± 0.25,0.939 ± 0.021,0.833,1.03 ± 0.046
CC(C)(C(=O)O)c1ccc(C(O)CCCN2CCC(C(O)(c3ccccc3)c3ccccc3)CC2)cc1 (stereo not given) [Fexofenadine hydrochloride],0.859 ± 0.33,1.12 ± 0.028,0.833,0.956 ± 0.033
CC=CC1=C(C(=O)O)N2C(=O)[C@@H](NC(=O)[C@H](N)c3ccc(O)cc3)[C@H]2SC1 [Cefprozil],0.967 ± 0.4,1.086 ± 0.0056,0.917,0.965 ± 0.061
CC(C)c1ccc2oc3nc(N)c(C(=O)O)cc3c(=O)c2c1 [Amlexanox],1.84 ± 0.69,1.04 ± 0.036,–,0.955 ± 0.017
CCOC(=O)N1CCC(=C2c3ccc(Cl)cc3CCc3cccnc32)CC1 [Loratadine],1.4 ± 0.98,0.989 ± 0.055,–,1.1 ± 0.021
C[C@@H]1CCC[C@H](C)N1NC(=O)c1ccc(Cl)c(S(N)(=O)=O)c1 [Clopamide],0.881 ± 0.2,1.01 ± 0.02,0.917,0.98 ± 0.051
CC(C)CN(C[C@@H](O)[C@H](Cc1ccccc1)NC(=O)O[C@H]1CO[C@H]2OCC[C@H]21)S(=O)(=O)c1ccc(N)cc1 [Darunavir],1.16 ± 0.42,0.976 ± 0.018,–,0.9599 ± 0.0035
O=C1CCc2ccc(OCCCCN3CCN(c4cccc(Cl)c4Cl)CC3)cc2N1 [Aripiprazole],0.976 ± 0.16,0.888 ± 0.06,1,1.08 ± 0.033
CC(=O)O[C@H]1C(=O)[C@@]2(C)[C@H]([C@H](OC(=O)c3ccccc3)[C@]3(O)C[C@H](OC(=O)[C@H](O)[C@@H](NC(=O)c4ccccc4)c4ccccc4)C(C)=C1C3(C)C)[C@]1(OC(C)=O)CO[C@@H]1C[C@@H]2O [Paclitaxel],1.59 ± 0.55,1.06 ± 0.015,1,0.964 ± 0.021
COC(=O)C1=C(C)NC(C)=C(C(=O)OC2CCCN(Cc3ccccc3)C2)C1c1cccc([N+](=O)[O-])c1 (stereo not given) [Benidipine hydrochloride],4.55 ± 0.53,0.7 ± 0.061,0,0.99 ± 0.056
CCC(C)(C)C(=O)O[C@H]1C[C@@H](C)C=C2C=C[C@H](C)[C@H](CC[C@@H]3C[C@@H](O)CC(=O)O3)[C@H]21 [Simvastatin],4.7 ± 1.8,0.658 ± 0.034,–,1.8 ± 0.065
CC1(C)[C@H](C(=O)O)N2C(=O)C[C@H]2S1(=O)=O [Sulbactam],0.653 ± 0.18,1.07 ± 0.04,–,0.952 ± 0.039
CCOC(=O)c1ccc(OC(=O)CCCCCNC(=N)N)cc1 [Gabexate mesilate],0.986 ± 0.37,0.986 ± 0.011,0.8,0.961 ± 0.013
CN(C)CCCN1c2ccccc2Sc2ccc(C(F)(F)F)cc21 [Triflupromazine hydrochloride],0.863 ± 0.37,1.033 ± 0.0067,–,0.954 ± 0.014
C[C@H](CCC(=O)O)[C@H]1CC[C@H]2[C@@H]3CC[C@@H]4C[C@H](O)CC[C@]4(C)[C@H]3CC[C@]12C [Lithocholic acid],1.26 ± 0.64,0.839 ± 0.085,0.364,0.929 ± 0.046
